Experimental data published in ChEMBL document CHEMBL3988442, “University of Dundee, Small-Polar-MMV Screening Library” (2021).

Tests used:
[1] = molecular target: T1, Aspartate--tRNA(Asp/Asn) ligase (Mycobacterium tuberculosis (strain ATCC 25618 / H37Rv)) (UniProt P9WFW3); test: Assay for Asp RNA synthetase-1 from Mycobacterium tuberculosis; format: functional; parameters: scale not given: direction of the effect not stated beside the values; details: 30 µM; also: in the data most compounds retested in dose-response had high values
T1 sequence (whole entry): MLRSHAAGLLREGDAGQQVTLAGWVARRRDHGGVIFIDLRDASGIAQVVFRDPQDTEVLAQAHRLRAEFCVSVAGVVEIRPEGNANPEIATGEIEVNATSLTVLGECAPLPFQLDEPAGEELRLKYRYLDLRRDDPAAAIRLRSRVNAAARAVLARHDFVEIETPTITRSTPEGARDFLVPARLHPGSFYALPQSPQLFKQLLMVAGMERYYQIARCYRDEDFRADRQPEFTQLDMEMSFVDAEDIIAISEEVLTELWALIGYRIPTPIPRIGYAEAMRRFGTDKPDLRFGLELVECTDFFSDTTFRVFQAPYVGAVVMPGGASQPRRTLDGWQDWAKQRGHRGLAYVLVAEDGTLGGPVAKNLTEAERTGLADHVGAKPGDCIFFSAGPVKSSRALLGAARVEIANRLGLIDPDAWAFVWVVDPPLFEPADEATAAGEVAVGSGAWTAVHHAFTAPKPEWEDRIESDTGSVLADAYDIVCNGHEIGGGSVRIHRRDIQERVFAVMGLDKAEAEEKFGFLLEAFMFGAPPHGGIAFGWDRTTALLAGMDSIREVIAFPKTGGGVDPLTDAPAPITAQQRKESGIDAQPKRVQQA

[2] = molecular target: Shiga toxin 2 (Escherichia coli O157:H7) (UniProt P09385+P09386); test: E. coli 0.157:H7 Shiga Toxin SOP - stx2 screening assay; format: functional; parameters: scale not given: direction of the effect not stated beside the values; details: 30 µM

| SMILES | Percent Effect [1] [%] | Percent Effect [2] [%] |
| --- | --- | --- |
| c1cnn(CC2CN(Cc3ccc(-n4ccnc4)cc3)CCO2)c1 (configuration not stated) | -1.11 | -7.92 |
| COCC(=O)N1CC[C@@H](O)[C@@H]1Cc1ccccc1 | 4.62 | 3.46 |
| CC[C@@]1(O)CCN(C(=O)c2ccc(SC)cc2)C[C@H]1O | -1.2 | 5.8 |
| CN(C)C(=O)N1CCn2nc(CNC(=O)CCC(F)(F)F)cc2C1 | 2.12 | -7.2 |
| Cc1nc(N2CCN(C(=O)c3ccc(O)cc3)CC2)c2cnn(C)c2n1 | -1.05 | 3.77 |
| CCOC1CCN(C(=O)c2cnn(-c3ccccc3Cl)c2)CC1 | 2.29 | 28.9 |
| Cc1ccoc1-c1nnc(CN2CCCC(Cn3cncn3)C2)o1 (configuration not stated) | 1.01 | -16.9 |
| CCCN(CC1COc2ccccc2O1)C(=O)CCn1cncn1 (configuration not stated) | -2.54 | 34.4 |
| CCOCC(O)CN1CCN(C(=O)CC(C)(C)C)CC1 (configuration not stated) | -3.73 | 14.9 |
| Cc1nc(C2CCCN2Cc2nc(C)c(C)o2)no1 (configuration not stated) | -0.728 | 7.48 |
| CC(=O)N1CCC(c2nccnc2Oc2ccccc2)CC1 | -0.819 | -5.88 |
| O=C(Cc1csc(-c2ccc(Cl)cc2)n1)NC(C(=O)O)c1ccccc1 (configuration not stated) | 1.86 | -21.9 |
| Cc1nc(C)n(C2CCCN(C(=O)c3csc(C(C)C)n3)C2)n1 (configuration not stated) | 7.62 | 4.53 |
| COc1cccc2cc(CNCc3ccnc(N4CCOCC4)c3)oc12 | -2.91 | 26.8 |
| COCC1c2nnn(CC3CC3)c2CCN1C(=O)c1ccnnc1 (configuration not stated) | -4.7 | -8.58 |
| Cc1oc(C(=O)O)cc1S(=O)(=O)Nc1ccc(Cl)c(F)c1 | 1.64 | 16.3 |
| CCN(Cc1cccc(Cl)c1)Cc1nc2c(cnn2C)c(=O)[nH]1 | -2.28 | 31.3 |
| CCOc1ccnc(N2CCN(C(=O)c3cccc(C#N)c3)CC2)n1 | -3.26 | 40.5 |
| O=C(c1ccc(Br)s1)N1CCN(Cc2ccc(OC(F)(F)F)cc2)CC1 | -3.13 | -21.7 |
| c1ncn(CC2CN(Cc3csc(C4CCCC4)n3)CCO2)n1 (configuration not stated) | -2.81 | 13.4 |
| Cn1cnc(S(=O)(=O)N2CCN(Cc3ccco3)CC2)c1Cl | -2.54 | 13.8 |
| Cc1cc(C(=O)N2CCC(c3nccn3CCCN(C)C)CC2)no1 | 7.7 | -11.8 |
| CC(C)Cc1noc(CN2CCN(C(=O)c3cccc(F)c3)CC2)n1 | -0.41 | -17.7 |

| SMILES | Percent Effect [1] [%] | Percent Effect [2] [%] |
| --- | --- | --- |
| CCN1CCN(Cc2coc(-c3cccc(F)c3)n2)CC1 | -7.31 | -35.5 |
| CS(=O)(=O)N1CCC(C(=O)NCCNc2ncccn2)CC1 | -0.962 | -1.12 |
| Cc1nnc(N2C[C@H](C(=O)NCC3CC3)[C@@H]3CCO[C@@H]3C2)s1 | -0.219 | -6.05 |
| CNC(=O)c1ccc(C(=O)N2CCCC(n3cc(C)cn3)C2)cn1 (configuration not stated) | -5.95 | -41.9 |
| CCc1cnc(N2CCC(=O)N(CC3CC3)C(C(C)C)C2)nc1 (configuration not stated) | 1.33 | 2.92 |
| CCc1n[nH]c(C2CN(C(=O)c3ccsc3)CCO2)n1 (configuration not stated) | -7.75 | 21.9 |
| CCc1nnc2n1CCN(C(=O)Cc1csc(-c3ccco3)n1)C2 | -2.26 | -3.06 |
| CCC1CN(CCC(=O)N(C)C)CCN1CCOC (configuration not stated) | 2.89 | 22.5 |
| CCN(CC)C(=O)Cn1ccc2cc(NC(=O)C3CCCO3)ccc21 (configuration not stated) | -4.41 | -1.75 |
| Cn1cc(C(=O)NCC2CCN(C(=O)NCC(F)(F)F)CC2)cn1 | 2.43 | -39.4 |
| COCCCN(C)Cc1nc2c(cnn2C)c(=O)[nH]1 | -1.71 | -15.2 |
| Cc1cc(CN2CCN(C(C)c3nc(C4CC4)no3)CC2)no1 (configuration not stated) | 3.89 | -2.55 |
| CCN1C(=O)C(C)(C)c2cc(NC(=O)c3ccco3)ccc21 | 10.8 | -25.1 |
| O=C(NCCS(=O)(=O)N1CCc2ccccc21)c1c(O)cc(F)cc1F | -2.88 | 23 |
| O=C(C1CCCCN1Cc1nc(-c2ccco2)no1)N1CCCC1 (configuration not stated) | 3.38 | 27.5 |
| CN1CCN(CC2CC2)C(=O)c2cnc(N3CCCCC3)nc21 | 3.69 | -8.64 |
| COc1cc2cc(C(=O)O)n(C)c2cc1OC | -0.697 | -0.0542 |
| Cc1cc(NC(=O)NCc2ccccc2OC(F)F)n(C)n1 | -5.2 | -10.5 |
| Cn1cccc1-c1cc(C(=O)N2CCCC2c2cccnc2)[nH]n1 (configuration not stated) | 2.57 | 4.82 |
| O=C(NC[C@@H]1CCCN1)c1cc(COc2cccc(C(F)(F)F)c2)[nH]n1 | 1.98 | -15.7 |
| CCOc1ccccc1Nc1nc2c(C)nn(C)c2c(=O)n1C | 1.66 | -24.7 |
| CC(C)Oc1ccccc1C1CC(=O)Nc2c1cnn2C (configuration not stated) | 2.79 | -6.39 |
| Cc1csc(C2CCCN(C(=O)c3ccc(=O)n(C)n3)C2)n1 (configuration not stated) | 3.09 | -15.3 |
